{
  "source": "PubChem BioAssay (EPA / NIEHS)",
  "key": {"[1]": {"biological_target": "rat Thyrotropin Releasing Hormone Receptor (TRH), Trhr (gene 25570) (UniProt Q01717)", "sequence (Q01717 whole entry, looked up)": "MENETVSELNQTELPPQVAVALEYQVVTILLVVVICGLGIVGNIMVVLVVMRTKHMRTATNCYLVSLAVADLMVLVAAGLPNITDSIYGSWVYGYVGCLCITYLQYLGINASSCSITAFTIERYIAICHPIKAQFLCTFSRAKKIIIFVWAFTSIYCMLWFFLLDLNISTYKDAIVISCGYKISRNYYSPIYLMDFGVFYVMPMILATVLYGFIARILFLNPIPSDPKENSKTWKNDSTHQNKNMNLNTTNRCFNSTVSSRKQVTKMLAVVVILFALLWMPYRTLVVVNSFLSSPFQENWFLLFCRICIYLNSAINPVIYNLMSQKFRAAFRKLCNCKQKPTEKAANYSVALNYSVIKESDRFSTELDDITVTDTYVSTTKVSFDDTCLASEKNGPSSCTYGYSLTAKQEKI", "assay": "NVS_GPCR_rTRH: NovaScreen (NVS) G Protein-Coupled Receptor Assay for rat Thyrotropin Releasing Hormone Receptor (TRH) (AID 2283329);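 note: hit means lower bound tracer signal versus DMSO baseline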", "procedure,_shortened": "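Competitive radioligand binding on rat forebrain membrane preparations, with filtration and scintillation readout after 4 h. Primary testing in duplicate at 25 uM; actives confirmed in concentration-response. DMSO defined baseline.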"}, "[2]": {"biological_target": "human Peripheral-type Benzodiazepine Receptor (PBR), TSPO (gene 706) (UniProt P30536)", "sequence (P30536 whole entry, looked up)": "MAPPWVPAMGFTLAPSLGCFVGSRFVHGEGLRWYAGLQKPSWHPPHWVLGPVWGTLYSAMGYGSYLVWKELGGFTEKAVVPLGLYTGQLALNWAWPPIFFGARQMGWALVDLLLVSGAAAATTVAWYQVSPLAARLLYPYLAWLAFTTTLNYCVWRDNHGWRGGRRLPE", "assay": "NVS_MP_hPBR: NovaScreen (NVS) Membrane Protein Assay for human Peripheral-type Benzodiazepine Receptor (PBR) (AID 2283331);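 note: hits reduce radioligand binding relative to DMSO baseline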", "procedure,_shortened": "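Cell-free binding to human colonic membrane preparations measured by filter-based scintillation counting after 1 h. Compounds first run at 25 uM in duplicate, then concentration series for actives; signal loss against DMSO baseline.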"}, "[3]": {"biological_target": "rat Peripheral-type Benzodiazepine Receptor (PBR), Tspo (gene 24230) (UniProt P16257)", "sequence (P16257 whole entry, looked up)": "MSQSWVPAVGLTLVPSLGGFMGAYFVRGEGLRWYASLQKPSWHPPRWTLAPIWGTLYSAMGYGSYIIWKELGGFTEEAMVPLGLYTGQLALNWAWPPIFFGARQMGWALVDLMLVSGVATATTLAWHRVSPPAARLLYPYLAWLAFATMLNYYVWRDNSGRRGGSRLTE", "assay": "NVS_MP_rPBR: NovaScreen (NVS) Membrane Protein Assay for rat Peripheral-type Benzodiazepine Receptor (PBR) (AID 2283335)", "procedure,_shortened": "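Competitive displacement of specific radioligand from rat kidney membrane PBR, read by filtration and scintillation after 1 h. Compounds first tested at 25 uM in duplicate, then in concentration series; signal loss relative to DMSO.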"}, "[4]": {"biological_target": "rat Neonicotinoid receptor (NNR), Chrna7 (gene 25302) (UniProt Q05941)", "sequence (Q05941 whole entry, looked up)": "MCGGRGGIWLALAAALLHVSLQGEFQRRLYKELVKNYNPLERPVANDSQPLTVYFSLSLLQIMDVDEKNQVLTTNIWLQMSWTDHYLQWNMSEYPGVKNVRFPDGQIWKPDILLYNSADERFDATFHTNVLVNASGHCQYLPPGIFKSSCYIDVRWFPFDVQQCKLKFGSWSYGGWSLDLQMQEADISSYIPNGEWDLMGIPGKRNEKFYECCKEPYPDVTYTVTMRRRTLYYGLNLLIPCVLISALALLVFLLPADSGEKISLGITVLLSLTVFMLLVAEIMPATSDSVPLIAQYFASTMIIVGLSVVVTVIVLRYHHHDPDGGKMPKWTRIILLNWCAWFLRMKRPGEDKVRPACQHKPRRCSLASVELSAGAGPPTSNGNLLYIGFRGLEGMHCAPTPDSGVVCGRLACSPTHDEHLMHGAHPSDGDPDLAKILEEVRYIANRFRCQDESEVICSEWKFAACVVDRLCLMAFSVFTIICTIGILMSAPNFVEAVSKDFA", "assay": "NVS_LGIC_rNNR_BungSens: NovaScreen (NVS) Ligand-Gated Ion Channel Assay for rat Neonicotinoid receptor (NNR) (AID 2283315)", "procedure,_shortened": "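Rat cortical membrane preparation incubated 2.5 h with tritiated or iodinated radioligand and test chemical. Bound radioactivity was filtered and counted by scintillation, and displacement was analysed against DMSO.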"}, "[5]": {"biological_target": "bovine Estrogen Receptor (ER), ESR1 (gene 407238) (UniProt P49884)", "sequence (P49884 whole entry, looked up)": "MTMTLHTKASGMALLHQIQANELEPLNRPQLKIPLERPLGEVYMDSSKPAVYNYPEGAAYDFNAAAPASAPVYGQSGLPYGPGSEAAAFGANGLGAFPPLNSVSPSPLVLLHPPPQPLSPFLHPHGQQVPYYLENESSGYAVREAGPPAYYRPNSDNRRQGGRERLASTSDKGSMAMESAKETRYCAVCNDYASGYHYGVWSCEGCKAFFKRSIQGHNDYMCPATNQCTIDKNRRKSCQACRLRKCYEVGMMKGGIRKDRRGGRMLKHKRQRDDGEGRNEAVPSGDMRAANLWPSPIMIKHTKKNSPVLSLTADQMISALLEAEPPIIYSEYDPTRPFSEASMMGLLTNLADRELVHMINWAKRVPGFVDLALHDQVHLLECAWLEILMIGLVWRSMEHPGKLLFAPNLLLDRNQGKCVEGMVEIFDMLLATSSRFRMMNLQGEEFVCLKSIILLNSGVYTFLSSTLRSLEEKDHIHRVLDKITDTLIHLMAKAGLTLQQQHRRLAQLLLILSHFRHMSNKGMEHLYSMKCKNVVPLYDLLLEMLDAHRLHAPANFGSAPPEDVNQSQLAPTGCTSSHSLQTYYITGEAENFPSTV", "assay": "NVS_NR_bER: NovaScreen (NVS) Nuclear Receptor Binding Assay for bovine Estrogen Receptor (ER) (AID 2283345);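 note: actives lower the bound radioligand count which means they displace the ER ligand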", "procedure,_shortened": "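Displacement of a radioligand from estrogen receptor in bovine uterine membrane preparations; scintillation signal taken at 18 hours, DMSO as baseline. Single-concentration duplicates (25 uM) preceded concentration-response follow-up of actives.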"}, "[6]": {"biological_target": "rat Vasopressin 1 Receptor (V1), Avpr1a (gene 25107) (UniProt P30560)", "sequence (P30560 whole entry, looked up)": "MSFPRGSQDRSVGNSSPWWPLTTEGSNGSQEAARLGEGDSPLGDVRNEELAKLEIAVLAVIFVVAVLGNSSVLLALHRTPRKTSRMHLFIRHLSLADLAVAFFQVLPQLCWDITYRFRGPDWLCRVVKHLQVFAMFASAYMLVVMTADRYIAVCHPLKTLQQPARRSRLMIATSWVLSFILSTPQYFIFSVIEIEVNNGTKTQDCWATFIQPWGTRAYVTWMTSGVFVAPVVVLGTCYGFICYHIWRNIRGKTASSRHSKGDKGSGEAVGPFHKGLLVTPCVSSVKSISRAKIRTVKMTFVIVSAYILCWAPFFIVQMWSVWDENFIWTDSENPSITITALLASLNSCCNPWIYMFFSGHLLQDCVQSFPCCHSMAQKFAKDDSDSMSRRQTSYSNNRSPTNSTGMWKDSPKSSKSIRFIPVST", "assay": "NVS_GPCR_rV1: NovaScreen (NVS) G Protein-Coupled Receptor Assay for rat Vasopressin 1 Receptor (V1) (AID 2283316)", "procedure,_shortened": "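Concentration-response up to 50 uM for chemicals passing a threshold such as 30% inhibition in an initial duplicate 25 uM screen. Displacement of radioligand from rat liver membranes measured after 1.5 h by filtration and scintillation.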"}, "[7]": {"biological_target": "rat Opioid Receptor, Non-selective Binding, Oprm1 (gene 25601) (UniProt P33535)", "sequence (P33535 whole entry, looked up)": "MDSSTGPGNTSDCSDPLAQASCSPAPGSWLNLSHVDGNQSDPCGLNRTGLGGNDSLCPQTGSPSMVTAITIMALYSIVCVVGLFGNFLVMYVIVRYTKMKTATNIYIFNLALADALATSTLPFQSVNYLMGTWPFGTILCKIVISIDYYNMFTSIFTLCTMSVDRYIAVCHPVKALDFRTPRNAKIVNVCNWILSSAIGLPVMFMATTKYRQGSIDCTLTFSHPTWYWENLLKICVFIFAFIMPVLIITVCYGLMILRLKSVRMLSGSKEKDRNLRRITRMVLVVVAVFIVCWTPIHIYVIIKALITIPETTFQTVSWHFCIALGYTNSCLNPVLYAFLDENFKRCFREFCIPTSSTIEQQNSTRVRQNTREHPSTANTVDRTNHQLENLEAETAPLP", "assay": "NVS_GPCR_rOpiate_NonSelective: NovaScreen (NVS) G Protein-Coupled Receptor Assay for rat Opioid Receptor, Non-selective Binding (AID 2283318)", "procedure,_shortened": "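Filter-based radioligand displacement using rat forebrain membrane preparations, measured 1.5 h post-dosing. Single-concentration duplicate screen at 25 uM, follow-up in concentration series; activity taken as signal loss relative to DMSO.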"}, "NCBI gene 24521": {"test_system": "NCBI gene 24521", "assay": "NVS_IC_rKATPCh: NovaScreen (NVS) Ion Channel Assay for rat Potassium Channel, ATP-Sensitive (KATPCh) (AID 2283319)", "procedure,_shortened": "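Primary duplicate screen at 25 uM, then singleton concentration series to 50 uM maximum, in a rat cortex membrane radioligand displacement assay. Binding measured by filtration and scintillation 2 h post-dose; DMSO baseline.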"}, "[8]": {"biological_target": "Sodium channel protein type 1 subunit alpha (Rattus norvegicus) (UniProt P04774)", "assay": "NVS_IC_rNaCh_site2: NovaScreen (NVS) Ion Channel Assay for rat Sodium Channel, Site 2 (NaCh) (AID 2283322);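 note: hit means loss of radioligand binding signal relative to DMSO so AC50 marks displacement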", "procedure,_shortened": "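Initial duplicate single-point testing at 25 uM, followed by concentration-response runs for actives. Binding of radioligand to rat forebrain membranes quantified after 1 h via filter-based radiodetection.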"}, "[9]": {"biological_target": "rat Gamma-Aminobutyric Acid Type A Receptor, Non-Selective (GABAR-NonSelective), Gabra1 (gene 29705) (UniProt P62813)", "sequence (P62813 whole entry, looked up)": "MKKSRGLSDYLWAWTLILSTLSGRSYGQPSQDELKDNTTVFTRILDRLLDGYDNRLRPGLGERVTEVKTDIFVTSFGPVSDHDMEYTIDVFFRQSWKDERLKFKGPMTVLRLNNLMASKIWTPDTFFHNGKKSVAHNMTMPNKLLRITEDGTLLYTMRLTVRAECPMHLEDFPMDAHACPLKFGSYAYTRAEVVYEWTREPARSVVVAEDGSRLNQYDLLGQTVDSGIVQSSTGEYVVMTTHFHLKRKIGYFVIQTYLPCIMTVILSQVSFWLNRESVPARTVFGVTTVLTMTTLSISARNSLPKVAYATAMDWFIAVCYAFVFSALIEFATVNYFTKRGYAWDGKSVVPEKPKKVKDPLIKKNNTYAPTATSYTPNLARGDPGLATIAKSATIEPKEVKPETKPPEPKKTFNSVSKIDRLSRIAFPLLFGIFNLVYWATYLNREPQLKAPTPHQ", "assay": "NVS_LGIC_rGABAR_NonSelective: NovaScreen (NVS) Ligand-Gated Ion Channel Assay for rat Gamma-Aminobutyric Acid Type A Receptor, Non-Selective (GABAR-NonSelective) (AID 2283326)", "procedure,_shortened": "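Compounds were first screened in duplicate at 25 uM, with actives run as singleton concentration series (max 50 uM). Binding of a radioligand to rat whole-brain GABA-A preparation was measured by filtration and scintillation counting after 1 h, DMSO baseline.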"}, "[10]": {"assay": "NVS_IC_rCaBTZCHL: NovaScreen (NVS) Ion Channel Assay for Calcium Channel, Type L, Benzothiazepine Site (CaBTZCHL) (AID 2283337)", "procedure,_shortened": "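Test chemicals were added to rat cortical membranes and incubated 1.5 h with a tritiated or iodinated radioligand for the benzothiazepine site. Bound ligand was separated by filtration and counted. Actives from the 25 uM duplicate screen were retested in concentration series.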"}, "[11]": {"biological_target": "rat Glutamate, MK-801 Agonist Site (GluNMDA_MK801), Grin1 (gene 24408) (UniProt P35439)", "assay": "NVS_LGIC_rGluNMDA_MK801_Agonist: NovaScreen (NVS) Ligand-Gated Ion Channel Assay for rat Glutamate, MK-801 Agonist Site (GluNMDA_MK801) (AID 2283340)", "procedure,_shortened": "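Rat forebrain membrane preparation; MK-801-site radioligand binding read by filtration and scintillation after 1.5 h. Single-point 25 uM duplicate screen, followed by singleton concentration series to 50 uM max; DMSO baseline.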"}, "[12]": {"test_system": "guinea pig Histamine Receptor (H2), gene 100729734", "assay": "NVS_GPCR_gH2: NovaScreen (NVS) G Protein-Coupled Receptor Assay for guinea pig Histamine Receptor (H2) (AID 2283342)", "procedure,_shortened": "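Guinea pig striatal membrane preparation with specific radioligand; bound counts measured by filtration and scintillation 1 h post-dosing, DMSO as baseline. Chemicals passing a 25 uM duplicate screen were titrated to a 50 uM maximum.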"}, "[13]": {"biological_target": "chimpanzee Androgen Receptor (AR), AR (gene 747460) (UniProt O97775)", "sequence (O97775 whole entry, looked up)": "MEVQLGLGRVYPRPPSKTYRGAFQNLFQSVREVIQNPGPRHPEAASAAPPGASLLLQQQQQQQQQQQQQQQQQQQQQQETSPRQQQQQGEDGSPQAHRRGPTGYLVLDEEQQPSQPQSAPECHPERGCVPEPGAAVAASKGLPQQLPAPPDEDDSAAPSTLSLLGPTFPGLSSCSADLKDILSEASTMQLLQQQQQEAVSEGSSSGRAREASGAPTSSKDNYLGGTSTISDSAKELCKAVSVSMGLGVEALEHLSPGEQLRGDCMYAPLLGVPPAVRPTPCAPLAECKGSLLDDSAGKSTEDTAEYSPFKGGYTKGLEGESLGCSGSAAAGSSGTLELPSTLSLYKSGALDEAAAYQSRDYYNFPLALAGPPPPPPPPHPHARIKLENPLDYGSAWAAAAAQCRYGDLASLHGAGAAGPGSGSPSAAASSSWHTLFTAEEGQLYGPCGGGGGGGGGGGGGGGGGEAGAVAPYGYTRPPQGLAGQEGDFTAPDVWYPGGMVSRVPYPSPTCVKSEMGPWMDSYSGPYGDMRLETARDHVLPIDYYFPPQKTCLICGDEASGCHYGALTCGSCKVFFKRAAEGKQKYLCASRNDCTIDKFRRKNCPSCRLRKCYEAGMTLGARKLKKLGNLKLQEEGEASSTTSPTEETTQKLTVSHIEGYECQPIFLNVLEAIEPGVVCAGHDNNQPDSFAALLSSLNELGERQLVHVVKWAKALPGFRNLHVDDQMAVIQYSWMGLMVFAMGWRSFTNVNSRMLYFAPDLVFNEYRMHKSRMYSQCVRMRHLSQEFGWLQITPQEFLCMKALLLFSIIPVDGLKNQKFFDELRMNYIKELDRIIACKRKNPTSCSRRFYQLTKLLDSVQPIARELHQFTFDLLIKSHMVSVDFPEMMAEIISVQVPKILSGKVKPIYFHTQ", "assay": "NVS_NR_cAR: NovaScreen (NVS) Nuclear Receptor Binding Assay for chimpanzee Androgen Receptor (AR) (AID 2283346)", "procedure,_shortened": "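Cell-free competition binding with insect-cell (Sf9/Sf21) extracted chimpanzee AR; scintillation signal from lysate at 72 h. Screened in duplicate at 25 uM, then concentration-response for actives; fitting relative to DMSO.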"}},
  "note": "Inconclusive results are not listed. Activity calls are given as the source filed them. Rule for the calls: active = hit-call score of the fitted dose curve at least 0.9, where 1 is the maximum; inconclusive = response in the unintended direction; inactive = score below 0.9.",
  "data": [
    {"molecule": "O=C(O)c1cccc(C(=O)O)n1", "values": [
      {"measurement": "outcome", "setting": "[1]", "result": "inactive"}
    ]},
    {"molecule": "Cc1ccc(C)c(S(=O)(=O)O)c1", "values": [
      {"measurement": "AC50", "setting": "[1]", "result": "0.194 µM (active)"}
    ]},
    {"molecule": "CC(C)c1c(C(=O)Nc2ccccc2)c(-c2ccccc2)c(-c2ccc(F)cc2)n1CC[C@@H](O)C[C@@H](O)CC(=O)O", "values": [
      {"measurement": "AC50", "setting": "[2]", "result": "11.2 µM (active)"},
      {"measurement": "AC50", "setting": "[3]", "result": "0.729 µM (active)"}
    ]},
    {"molecule": "C/C=C/C(=O)C1=C(C)CCCC1(C)C", "values": [
      {"measurement": "AC50", "setting": "[2]", "result": "10.8 µM (active)"},
      {"measurement": "AC50", "setting": "[3]", "result": "16.8 µM (active)"}
    ]},
    {"molecule": "CCCCC(CC)C(=O)OCCOCCOCCOCCOC(=O)C(CC)CCCC", "note": "(centres undefined)", "values": [
      {"measurement": "AC50", "setting": "[2]", "result": "15.8 µM (active)"}
    ]},
    {"molecule": "CC1CNCC(C)O1", "note": "(centres undefined)", "values": [
      {"measurement": "AC50", "setting": "[4]", "result": "25 µM (active)"}
    ]},
    {"molecule": "O=C(NCc1ncc(C(F)(F)F)cc1Cl)c1c(Cl)cccc1Cl", "values": [
      {"measurement": "AC50", "setting": "[2]", "result": "0.00396 µM (active)"},
      {"measurement": "AC50", "setting": "[3]", "result": "0.005 µM (active)"}
    ]},
    {"molecule": "CCc1ccccc1O", "values": [
      {"measurement": "outcome", "setting": "[1]", "result": "inactive"},
      {"measurement": "outcome", "setting": "[5]", "result": "inactive"}
    ]},
    {"molecule": "CS(=O)(=O)c1ccc([C@@H](CC2CCCC2)C(=O)Nc2cnccn2)cc1Cl", "values": [
      {"measurement": "outcome", "setting": "[6]", "result": "inactive"},
      {"measurement": "outcome", "setting": "[1]", "result": "inactive"}
    ]},
    {"molecule": "N=C(N)c1ccc(OCCCCCOc2ccc(C(=N)N)cc2)cc1", "values": [
      {"measurement": "AC50", "setting": "[7]", "result": "5.6 µM (active)"},
      {"measurement": "outcome", "setting": "NCBI gene 24521", "result": "inactive"},
      {"measurement": "AC50", "setting": "[8]", "result": "16.1 µM (active)"},
      {"measurement": "outcome", "setting": "[9]", "result": "inactive"},
      {"measurement": "AC50", "setting": "[10]", "result": "2.33 µM (active)"},
      {"measurement": "AC50", "setting": "[11]", "result": "35.8 µM (active)"},
      {"measurement": "AC50", "setting": "[12]", "result": "6.98 µM (active)"},
      {"measurement": "outcome", "setting": "[5]", "result": "inactive"}
    ]},
    {"molecule": "COc1cc([N+](=O)[O-])ccc1N", "values": [
      {"measurement": "outcome", "setting": "[1]", "result": "inactive"}
    ]},
    {"molecule": "Cc1cc(C(=C2C=CC(=Nc3ccc(S(=O)(=O)O)cc3)C=C2)c2ccc(Nc3ccc(S(=O)(=O)O)cc3)cc2)cc(S(=O)(=O)O)c1N", "values": [
      {"measurement": "outcome", "setting": "[1]", "result": "inactive"},
      {"measurement": "AC50", "setting": "[13]", "result": "15.5 µM (active)"}
    ]},
    {"molecule": "Clc1ccc(Nc2nnc(Cc3ccncc3)c3ccccc23)cc1", "values": [
      {"measurement": "AC50", "setting": "[8]", "result": "2.08 µM (active)"},
      {"measurement": "AC50", "setting": "[2]", "result": "1.95 µM (active)"}
    ]},
    {"molecule": "CCOC(=O)CN[C@@H](C(=O)N1CC[C@H]1C(=O)NCc1ccc(/C(N)=N/O)cc1)C1CCCCC1", "values": [
      {"measurement": "AC50", "setting": "[8]", "result": "0.00287 µM (active)"},
      {"measurement": "AC50", "setting": "[2]", "result": "1.25 µM (active)"}
    ]}
  ]
}
